Calls of active or inactive are those of the source. The calls were made as follows: active = hit-call score of the fitted dose curve at least 0.9, where 1 is the maximum; inactive = score below 0.9.
Key:
Settings in all cases: mRNA level, 48 h; actives raise or lower the signal
[1] = read-out: Broad substrate specificity ATP-binding cassette transporter ABCG2 (Homo sapiens) (UniProt Q9UNQ0); test: LTEA_HepaRG_ABCG2: Life Technologies and Expression Analysis (LTEA) Assay for ABC Transporter (ABCG2) using HepaRG (AID 2283465)
How it was run: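 Read-out is ABCG2 mRNA induction or loss quantified by qRT-PCR after 48 h chemical treatment of human HepaRG cells, normalized to three housekeeping genes. Concentrations reached 100 uM top in half-log steps; fitting was bidirectional against 0.5% DMSO.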

[2] = read-out: ATP-citrate lyase (ACLY), ACLY (gene 47); test: LTEA_HepaRG_ACLY: Life Technologies and Expression Analysis (LTEA) Assay for ATP-citrate lyase (ACLY) using HepaRG (AID 2283466)
How it was run: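 HepaRG, 48 h exposure, 8-pt half-log dilutions (top 100 uM), 0.5% DMSO. Readout: ACLY mRNA, TaqMan qRT-PCR, housekeeping-normalized (ACTB/GAPDH/POLR2A). Bidirectional curve fit vs DMSO.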

[3] = read-out: Peroxisomal acyl-coenzyme A oxidase 1 (ACOX1) gene, ACOX1 (gene 51); test: LTEA_HepaRG_ACOX1: Life Technologies and Expression Analysis (LTEA) Assay for Peroxisomal acyl-coenzyme A oxidase 1 (ACOX1) gene using HepaRG (AID 2283467)
How it was run: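 Measured by qRT-PCR against three housekeeping genes: ACOX1 transcript change in human HepaRG cells after 48 h dosing. Concentrations ran up to 100 uM in half-log steps. Curves were fitted bidirectionally relative to 0.5% DMSO.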

[4] = read-out: Alkaline Phosphatase, Placental (ALPP) gene, ALPP (gene 250); test: LTEA_HepaRG_ALPP: Life Technologies and Expression Analysis (LTEA) Assay for Alkaline Phosphatase, Placental (ALPP) gene using HepaRG (AID 2283468)
How it was run: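 HepaRG cells plated 48 h, then exposed in duplicate for 48 h in serum-free induction medium to 8-point half-log series from 100 uM in 0.5% DMSO. ALPP mRNA by TaqMan qRT-PCR, normalized to ACTB/GAPDH/POLR2A; bidirectional fit versus DMSO.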

[5] = read-out: Bcl-2 (BAD) gene, BAD (gene 572); test: LTEA_HepaRG_BAD: Life Technologies and Expression Analysis (LTEA) Assay for Bcl-2 (BAD) gene using HepaRG (AID 2283469)
How it was run: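 BAD transcript change, measured by qRT-PCR against three housekeeping genes and fitted in both directions relative to 0.5% DMSO, after 48 h chemical treatment of human HepaRG liver cells at concentrations up to 100 uM.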

[6] = read-out: Bcl-2 (BAX) gene, BAX (gene 581); test: LTEA_HepaRG_BAX: Life Technologies and Expression Analysis (LTEA) Assay for Bcl-2 (BAX) gene using HepaRG (AID 2283470)
How it was run: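 Differentiated human HepaRG cells, plated 48 h then switched to serum-free induction medium, were exposed 48 h to 8 half-log concentrations up to 100 uM in 0.5% DMSO; BAX mRNA measured by qRT-PCR, normalized to ACTB, GAPDH, POLR2A.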

[7] = read-out: adenosine kinase (ADK) gene, ADK (gene 132); test: LTEA_HepaRG_ADK: Life Technologies and Expression Analysis (LTEA) Assay for adenosine kinase (ADK) gene using HepaRG (AID 2283471)
How it was run: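 ADK expression quantified by qRT-PCR, normalised to three housekeeping genes, after 48 h exposure of HepaRG cells to eight concentrations (top 100 uM, half-log steps, duplicate, 0.5% DMSO). Up- or down-regulation fitted relative to vehicle.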

[8] = read-out: Alpha-fetoprotein (AFP) gene, AFP (gene 174); test: LTEA_HepaRG_AFP: Life Technologies and Expression Analysis (LTEA) Assay for Alpha-fetoprotein (AFP) gene using HepaRG (AID 2283472)
How it was run: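 Human HepaRG cells plated 48 h, then switched to serum-free induction medium and exposed in duplicate for 48 h to 8-point half-log series from 100 uM in 0.5% DMSO. AFP mRNA by qRT-PCR, normalized to ACTB, GAPDH, POLR2A; bidirectional fit versus DMSO.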

BCL2L11 (gene 10018) = test: LTEA_HepaRG_BCL2L11: Life Technologies and Expression Analysis (LTEA) Assay for Bcl-2 (BCL2L11) gene using HepaRG (AID 2283473)
How it was run: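 Differentiated human HepaRG cells were exposed 48 h in serum-free induction medium to eight half-log concentrations up to 100 uM in 0.5% DMSO, in duplicate. BCL2L11 mRNA was quantified by TaqMan qRT-PCR, normalized to ACTB, GAPDH and POLR2A; induction or repression fitted versus DMSO.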

[9] = read-out: Apolipoprotein A-V (APOA5) gene, APOA5 (gene 116519); test: LTEA_HepaRG_APOA5: Life Technologies and Expression Analysis (LTEA) Assay for Apolipoprotein A-V (APOA5) gene using HepaRG (AID 2283474)
How it was run: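 Differentiated HepaRG cells in serum-free induction medium, exposed 48 h in duplicate to eight half-log concentrations topping at 100 uM (0.5% DMSO). APOA5 mRNA by Fluidigm TaqMan qRT-PCR, normalized to ACTB, GAPDH and POLR2A; bidirectional fit versus DMSO.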

[10] = read-out: Apoptosis regulator Bcl-2 (Homo sapiens) (UniProt P10415); test: LTEA_HepaRG_BCL2: Life Technologies and Expression Analysis (LTEA) Assay for Bcl-2 gene using HepaRG (AID 2283475)
How it was run: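 Differentiated HepaRG cells in serum-free induction medium were exposed for 48 h to eight half-log concentrations up to 100 uM in 0.5% DMSO, in duplicate. BCL2 mRNA was quantified by TaqMan qRT-PCR normalised to ACTB, GAPDH and POLR2A, with bidirectional fitting versus DMSO.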

[11] = read-out: Bcl-2 (BID) gene, BID (gene 637); test: LTEA_HepaRG_BID: Life Technologies and Expression Analysis (LTEA) Assay for Bcl-2 (BID) gene using HepaRG (AID 2283476)
How it was run: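 Differentiated HepaRG cells in serum-free induction medium were exposed in duplicate for 48 h to eight half-log concentrations up to 100 uM in 0.5% DMSO. BID mRNA was quantified by qRT-PCR, normalized to ACTB, GAPDH and POLR2A.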

Caspase-3 (Homo sapiens) = Caspase-3 (Homo sapiens) (UniProt P42574); test: LTEA_HepaRG_CASP3: Life Technologies and Expression Analysis (LTEA) Assay for cysteine-aspartic acid protease (CASP3) using HepaRG (AID 2283477)
How it was run: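 Differentiated HepaRG cells, plated 48 h, were treated in duplicate in serum-free induction medium for 48 h with eight half-log concentrations up to 100 uM in 0.5% DMSO. CASP3 mRNA measured by qRT-PCR, normalized to ACTB, GAPDH, POLR2A.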

[12] = read-out: Cytochrome P450 (CYP24A1), CYP24A1 (gene 1591); test: LTEA_HepaRG_CYP24A1: Life Technologies and Expression Analysis (LTEA) Assay for Cytochrome P450 (CYP24A1) using HepaRG (AID 2283478)
How it was run: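 HepaRG cells plated 48 h, then exposed in duplicate in serum-free induction medium for 48 h to 8-point half-log series from 100 uM in 0.5% DMSO. CYP24A1 mRNA by Fluidigm qRT-PCR, normalized to ACTB, GAPDH, POLR2A; bidirectional fit versus DMSO.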

[13] = read-out: Cytochrome P450 (CYP1A2), CYP1A2 (gene 1544); test: LTEA_HepaRG_CYP1A2: Life Technologies and Expression Analysis (LTEA) Assay for Cytochrome P450 (CYP1A2) using HepaRG (AID 2283479)
How it was run: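 Differentiated human HepaRG cells in serum-free induction medium exposed 48 hours in duplicate to 8 half-log concentrations from 100 uM, 0.5% DMSO. CYP1A2 mRNA quantified by qRT-PCR, normalized to ACTB, GAPDH and POLR2A; bidirectional fitting versus DMSO.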

[14] = read-out: cysteine-aspartic acid protease (CASP8), CASP8 (gene 841); test: LTEA_HepaRG_CASP8: Life Technologies and Expression Analysis (LTEA) Assay for cysteine-aspartic acid protease (CASP8) using HepaRG (AID 2283480)
How it was run: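 HepaRG, 48 h exposure, duplicate wells; 8 conc, half-log from 100 uM, 0.5% DMSO. Serum-free induction medium. CASP8 mRNA by TaqMan qRT-PCR, norm. ACTB/GAPDH/POLR2A; gain/loss fitted vs DMSO.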

[15] = read-out: Cytochrome P450 (CYP2B6), CYP2B6 (gene 1555); test: LTEA_HepaRG_CYP2B6: Life Technologies and Expression Analysis (LTEA) Assay for Cytochrome P450 (CYP2B6) using HepaRG (AID 2283481)
How it was run: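 Differentiated human HepaRG cells in serum-free induction medium, dosed in duplicate for 48 h over 8 half-log concentrations topping at 100 uM (0.5% DMSO). CYP2B6 mRNA measured by TaqMan qRT-PCR, normalized to ACTB, GAPDH, POLR2A; bidirectional fit versus DMSO.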

[16] = read-out: Cytochrome P450 2C19 (Homo sapiens) (UniProt P33261); test: LTEA_HepaRG_CYP2C19: Life Technologies and Expression Analysis (LTEA) Assay for CYP2C19 using HepaRG (AID 2283482)
How it was run: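 Differentiated HepaRG cells in serum-free induction medium exposed 48 h in duplicate, 8 concentrations from 100 uM by half-log steps in 0.5% DMSO. CYP2C19 mRNA measured by TaqMan qRT-PCR, normalized to ACTB, GAPDH, POLR2A. Bidirectional fit versus DMSO.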

CYP2C8 (gene 1558) = test: LTEA_HepaRG_CYP2C8: Life Technologies and Expression Analysis (LTEA) Assay for CYP2C8 using HepaRG (AID 2283483)
How it was run: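 CYP2C8 mRNA induction or loss, by qRT-PCR normalized to ACTB/GAPDH/POLR2A, is read in HepaRG cells after 48 h treatment. Concentrations run from 100 uM down in half-log dilutions, with 0.5% DMSO as vehicle and baseline.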

CYP2C9 (gene 1559) = test: LTEA_HepaRG_CYP2C9: Life Technologies and Expression Analysis (LTEA) Assay for CYP2C9 using HepaRG (AID 2283484)
How it was run: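 Cells plated 48 h, switched to serum-free induction medium, then treated in duplicate for 48 h at eight concentrations (max 100 uM, 0.5% DMSO). RNA then analysed by qRT-PCR for CYP2C9; curves fitted in both directions relative to DMSO.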

Measured: AC50

Chain of Apoptosis regulator Bcl-2 (Homo sapiens) (P10415 whole entry, looked up): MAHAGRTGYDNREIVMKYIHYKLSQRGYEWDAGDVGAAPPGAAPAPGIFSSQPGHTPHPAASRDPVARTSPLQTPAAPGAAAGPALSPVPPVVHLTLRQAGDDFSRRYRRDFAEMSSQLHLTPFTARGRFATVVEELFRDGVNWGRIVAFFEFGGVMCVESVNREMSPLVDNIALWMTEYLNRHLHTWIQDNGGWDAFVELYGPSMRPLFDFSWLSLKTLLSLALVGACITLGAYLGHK
Chain of Cytochrome P450 2C19 (Homo sapiens) (P33261 whole entry, looked up): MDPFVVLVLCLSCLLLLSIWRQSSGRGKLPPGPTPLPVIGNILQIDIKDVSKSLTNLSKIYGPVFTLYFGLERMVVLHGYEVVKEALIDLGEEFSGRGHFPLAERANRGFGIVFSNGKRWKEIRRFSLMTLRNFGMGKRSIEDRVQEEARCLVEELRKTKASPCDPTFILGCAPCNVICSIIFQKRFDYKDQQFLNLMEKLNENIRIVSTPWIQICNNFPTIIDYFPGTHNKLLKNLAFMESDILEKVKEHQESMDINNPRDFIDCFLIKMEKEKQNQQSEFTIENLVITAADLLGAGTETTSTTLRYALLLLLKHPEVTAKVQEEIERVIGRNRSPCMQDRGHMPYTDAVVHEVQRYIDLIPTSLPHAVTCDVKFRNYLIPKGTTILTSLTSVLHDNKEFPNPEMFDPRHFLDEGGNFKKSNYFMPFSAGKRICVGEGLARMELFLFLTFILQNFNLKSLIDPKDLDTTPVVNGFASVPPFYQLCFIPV
Chain of Broad substrate specificity ATP-binding cassette transporter ABCG2 (Homo sapiens) (Q9UNQ0 whole entry, looked up): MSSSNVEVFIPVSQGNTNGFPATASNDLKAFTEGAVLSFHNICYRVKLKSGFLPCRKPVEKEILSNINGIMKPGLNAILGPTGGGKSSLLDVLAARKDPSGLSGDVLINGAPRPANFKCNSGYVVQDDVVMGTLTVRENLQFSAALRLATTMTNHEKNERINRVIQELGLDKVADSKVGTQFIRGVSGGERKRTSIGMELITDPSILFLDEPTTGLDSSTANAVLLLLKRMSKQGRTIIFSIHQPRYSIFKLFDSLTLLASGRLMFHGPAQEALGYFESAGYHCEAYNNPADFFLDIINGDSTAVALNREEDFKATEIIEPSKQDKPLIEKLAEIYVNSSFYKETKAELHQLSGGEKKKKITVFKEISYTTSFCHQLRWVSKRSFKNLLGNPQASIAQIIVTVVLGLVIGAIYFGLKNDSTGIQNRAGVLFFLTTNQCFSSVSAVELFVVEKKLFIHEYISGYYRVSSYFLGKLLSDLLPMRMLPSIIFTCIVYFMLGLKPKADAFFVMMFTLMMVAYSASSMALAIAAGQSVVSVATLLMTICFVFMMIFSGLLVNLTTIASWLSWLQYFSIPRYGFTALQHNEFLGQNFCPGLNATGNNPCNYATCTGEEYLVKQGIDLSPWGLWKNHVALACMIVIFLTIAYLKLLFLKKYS
Chain of Caspase-3 (Homo sapiens) (P42574 whole entry, looked up): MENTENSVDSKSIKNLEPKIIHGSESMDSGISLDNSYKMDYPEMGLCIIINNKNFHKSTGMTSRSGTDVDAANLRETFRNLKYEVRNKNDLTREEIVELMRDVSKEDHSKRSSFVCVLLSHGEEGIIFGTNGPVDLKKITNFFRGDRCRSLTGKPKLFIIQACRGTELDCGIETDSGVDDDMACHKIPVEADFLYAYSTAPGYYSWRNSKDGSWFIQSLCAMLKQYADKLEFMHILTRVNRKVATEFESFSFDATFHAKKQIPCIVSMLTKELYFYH

CCCC(CCC)C(=O)O
inactive: [1] | [2] | [3] | [4] | [5] | [6] | [7] | [8] | BCL2L11 (gene 10018) | [9] | [10] | [11] | Caspase-3 (Homo sapiens) | [12] | [13] | [14] | [15] | [16] | CYP2C8 (gene 1558) | CYP2C9 (gene 1559)

CCc1ccc(O)c(C(C)(C)C)c1
active: [11] 3.67 nM
inactive: [1] | [2] | [3] | [4] | [5] | [6] | [7] | [8] | BCL2L11 (gene 10018) | [9] | [10] | Caspase-3 (Homo sapiens) | [12] | [13] | [14] | [15] | [16] | CYP2C8 (gene 1558) | CYP2C9 (gene 1559)

O=S(=O)(O)c1ccc(N=Nc2c(O)ccc3cc(S(=O)(=O)O)ccc23)cc1
inactive: [1] | [2] | [3] | [4] | [5] | [6] | [7] | [8] | BCL2L11 (gene 10018) | [9] | [10] | [11] | Caspase-3 (Homo sapiens) | [12] | [14] | [16] | CYP2C8 (gene 1558) | CYP2C9 (gene 1559)
active: [13] 50 µM | [15] 22.9 µM

CCCCCCCC1CCC(=O)O1 (stereo unspecified)
inactive: [1] | [2] | [3] | [4] | [5] | [6] | [7] | [8] | BCL2L11 (gene 10018) | [9] | [10] | [11] | Caspase-3 (Homo sapiens) | [14]

COc1cc2c(c(OC)c1OC)-c1ccc(OC)c(=O)cc1[C@@H](NC(C)=O)CC2
inactive: [1] | [2] | [5] | [10] | [11] | Caspase-3 (Homo sapiens) | [12] | [14]
active: [3] 0.0989 µM | [4] 0.221 µM | [6] 55.9 nM | [7] 0.0644 µM | [8] 0.148 µM | BCL2L11 (gene 10018) 0.237 µM | [9] 0.138 µM | [15] 0.0986 µM | CYP2C8 (gene 1558) 0.0951 µM | CYP2C9 (gene 1559) 0.0777 µM

c1ccc2c(c1)-c1cccc3c1c-2cc1ccccc13
inactive: [1] | [4] | [5] | [6] | [11] | [12] | [15]
active: [2] 3.88 µM | [3] 15.9 µM | [7] 12.3 µM | [8] 17.2 µM | BCL2L11 (gene 10018) 12.5 µM | [9] 13.4 µM | [10] 6 µM | Caspase-3 (Homo sapiens) 13.5 µM | [13] 1.13 µM | [16] 17.2 µM | CYP2C8 (gene 1558) 17.3 µM | CYP2C9 (gene 1559) 18.1 µM

O=C(O)c1cccc(C[C@@H]2COc3ccc(OCc4nc5cc(F)ccc5s4)cc3[C@@H]2O)c1
inactive: [1] | [2] | [3] | [5] | [6] | [7] | BCL2L11 (gene 10018) | [10] | [11] | Caspase-3 (Homo sapiens) | [12] | [13] | [14]
active: [4] 80 µM | [8] 68.7 µM | [9] 81.1 µM | [15] 92 µM | [16] 83.9 µM | CYP2C8 (gene 1558) 84.2 µM | CYP2C9 (gene 1559) 81.6 µM

NC(=O)N1c2ccccc2C=Cc2ccccc21
active: [15] 5.83 µM | [16] 15.9 µM
inactive: [1] | [2] | [3] | [4] | [5] | [6] | [7] | [8] | BCL2L11 (gene 10018) | [9] | [10] | [11] | Caspase-3 (Homo sapiens) | [12] | [13] | [14] | CYP2C8 (gene 1558) | CYP2C9 (gene 1559)

From PubChem BioAssay (EPA / NIEHS)
